Compound activity from PubChem BioAssay.
JMJD2A Tudor: blocks the human JMJD2A Tudor domain. O75164. AlphaScreen JMJD2A-Tudor / H3K4me3 peptide binding. Potency, µM (series often up to 114 µM), hits mostly inhibitors. 390,000 tested, 4.4% active. AID 504339; further: nearly all actives have a fitted effect of over 50% in size
HP1b chromo inh: inhibitors of HP1-beta chromodomain binding to methylated histone tails | P83916 | AlphaScreen HP1-beta / biotin-H3K9me3 peptide binding | Potency, µM (titrated, usually from 114 µM), hits mostly inhibitors | 390,000 tested, 0.56% active | AID 540317; further: nearly all actives have a fitted effect of over 70% in size
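Compound inhibition of the preformed complex between 50 nM HP1-beta and 50 nM biotinylated H3K9me3 peptide was read by AlphaScreen. Buffer was PBS pH 7.4 with 0.01% Tween-20. Incubations ran 30 min at room temperature, with 10 ug/mL donor/acceptor beads.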
GLS inh: blocks human kidney-isoform glutaminase activity; O94925; GLS enzymatic activity, qHTS titration; Potency, µM (doses to about 45.5 µM), hits mostly inhibitors; 410,000 tested, 0.21% active
Target sequence (O94925 whole entry, looked up, canonical isoform): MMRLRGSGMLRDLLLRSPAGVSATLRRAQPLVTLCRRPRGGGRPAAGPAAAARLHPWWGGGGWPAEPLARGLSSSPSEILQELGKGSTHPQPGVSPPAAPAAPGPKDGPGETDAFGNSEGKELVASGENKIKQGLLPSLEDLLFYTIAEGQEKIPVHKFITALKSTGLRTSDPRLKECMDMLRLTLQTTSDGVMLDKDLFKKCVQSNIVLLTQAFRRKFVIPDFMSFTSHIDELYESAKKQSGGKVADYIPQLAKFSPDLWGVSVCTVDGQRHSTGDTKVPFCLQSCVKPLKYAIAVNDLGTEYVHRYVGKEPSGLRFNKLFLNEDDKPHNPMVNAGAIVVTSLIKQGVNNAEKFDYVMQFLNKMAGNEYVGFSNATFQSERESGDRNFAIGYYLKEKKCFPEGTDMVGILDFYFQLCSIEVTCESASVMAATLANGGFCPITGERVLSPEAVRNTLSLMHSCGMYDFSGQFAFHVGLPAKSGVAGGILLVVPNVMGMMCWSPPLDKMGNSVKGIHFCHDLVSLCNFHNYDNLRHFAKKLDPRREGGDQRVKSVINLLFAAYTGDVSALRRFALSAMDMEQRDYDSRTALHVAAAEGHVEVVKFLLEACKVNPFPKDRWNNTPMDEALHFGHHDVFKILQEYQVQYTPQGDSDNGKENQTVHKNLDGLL
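Two-point fluorescence kinetic (t0, 30 min RT) for hKGA; glutamate detected via glutamate oxidase–HRP–Amplex Red. Substrate: 1 mM L-glutamine solution; buffer 45 mM KH2PO4, pH 8.2.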
BAZ2B inh: BAZ2B (human) inhibition. Potency, µM (highest dose often 114 µM), most hits filed as inhibitors. Q9UIF8. AlphaScreen BAZ2B-H3K14Ac peptide displacement. AID 504333. 360,000 tested, 4.4% active; further: nearly all actives have a fitted effect of over 60% in size
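Complex of BAZ2B and biotin-H3K14Ac (50 nM apiece) forms over 30 min at RT, then faces library compounds up to 110 uM for another 30 min; AlphaScreen beads added, 20 min dark incubation, luminescence read.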
G9a inh: inhibitors of human histone lysine methyltransferase G9a | Q96KQ7 | G9a H3K9 monomethylation, AlphaScreen, 2 h | Potency, µM (titrated, usually from 102 µM), most hits filed as inhibitors | 350,000 tested, 8.8% active | AID 504332; further: nearly all actives have a fitted effect of over 75% in size
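Readings reflect AlphaScreen signal from monomethyl-H3K9 antibody detection. HMT at 20 nM; substrate b-H3K9 500 nM; cofactor SAM 20 uM; 2 h RT reaction; compounds tested as titrations in qHTS with 15 min preincubation.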
Large screens that a line does not name were inactive. Rows were chosen to be rich in hits. Some 10% of all compounds tested hit in one or more screens of this group. The call rests on the fitted dose curve; in most records, active means well fitted curve in the direction sought with a large enough effect; inconclusive means small, poorly fitted or top-dose-only effect, or another doubt; inactive means no such curve, though single readings can be large; an effect the other way counts as inactive or inconclusive.

O=C(O)c1ccc(-c2ccccn2)s1	G9a inh inconclusive
O=C(O)c1cccc(NC(=S)N/N=C/c2ccccc2OCc2cccc(Br)c2)c1	JMJD2A Tudor 50.1µM, HP1b chromo inh inconclusive, BAZ2B inh 44.7µM, G9a inh 44.7µM
COc1ccc(CNC(=O)c2sc3nc4n(c(=O)c3c2C)CCCCC4)cc1	JMJD2A Tudor 89µM, BAZ2B inh 16µM, G9a inh 14µM
COc1ccc(Cc2n[nH]c(=S)n2Cc2ccccc2)cc1Cl	JMJD2A Tudor 56.2µM, BAZ2B inh inconclusive, G9a inh 6.31µM
Cc1n[nH]c(=O)c2c(NC(=O)CSc3nnnn3-c3ccccc3)oc(C)c12	JMJD2A Tudor inconclusive, G9a inh 45µM
O=[N+]([O-])c1ccc(C[n+]2cccc(O)c2)cc1	none
O=C(CSc1nnc(-c2ccco2)c(-c2ccco2)n1)c1ccccc1	JMJD2A Tudor 45µM, HP1b chromo inh inconclusive
COc1ccc(CNC(=O)c2nc(Cn3nc(C)c(Br)c3C)no2)cc1OC	none
O=C(COc1coc(CN2CCc3ccccc3C2)cc1=O)Nc1ccc(Cl)cc1	none
C#CCOCCOCCOCCNc1nc(N2CCN(C(=O)[C@H](CCC(=O)O)n3cc([C@@H](N)CCCCN)nn3)CC2)nc(N2CCN(C(=O)[C@H](CCCCN)n3cc([C@@H](N)CC(N)=O)nn3)CC2)n1	JMJD2A Tudor 50µM (no result: BAZ2B inh, G9a inh)
Nc1nc(-c2ccc(Oc3ccccc3)cc2)c(CC(=O)O)s1	G9a inh 32µM
CCOc1ccc(N)c(SSc2cc(OCC)ccc2N)c1	JMJD2A Tudor 12.6µM, HP1b chromo inh 17.8µM, BAZ2B inh 31.6µM, G9a inh 0.562µM
COC(=O)c1ccc(N2NC(=O)/C(=C/c3ccc(OC)c(OC)c3)C2=O)cc1	G9a inh inconclusive
CCOc1ccc(CCNC(=O)c2cc(Nc3ccc(C)cc3C)nc3ccccc23)cc1OCC	none (no result: BAZ2B inh)
COc1ccc(N2CCN(CCNC(=O)Nc3ccc(Cl)cc3)CC2)cc1	G9a inh 8.91µM
COc1ccccc1-c1nc(S(=O)(=O)c2ccc(Cl)cc2)c(N(C)C)o1	JMJD2A Tudor inconclusive, HP1b chromo inh inconclusive, BAZ2B inh inconclusive, G9a inh 2.8µM
C=CCNC1=C(Cl)C(=O)c2ccccc2C1=O	JMJD2A Tudor 45µM, HP1b chromo inh 50µM, BAZ2B inh 32µM, G9a inh 40µM
Cc1cc(Cl)cc(C)c1OCCNCc1ccccc1	JMJD2A Tudor 0.79µM, HP1b chromo inh inconclusive, BAZ2B inh 71µM, G9a inh 7.9µM
COc1cc(Cl)c(C)cc1NC(=O)CNC(=O)Cn1ccc2ccccc2c1=O	none
Cc1ccccc1/C=N/Nc1nc2ccccc2c(=O)n1O	G9a inh 14.1µM
CSc1ccccc1C(=O)N(C)C(c1ccccc1)c1ccccc1	none
N/C(=N\C(=S)Nc1ccc2c(c1)OCO2)c1ccccc1	none (no result: JMJD2A Tudor, HP1b chromo inh, BAZ2B inh, G9a inh)
Cc1nnc(Nc2ccc(O)cc2)[nH]c1=O	G9a inh 50.1µM
COc1ccc(C(=O)On2c(-c3ccc(Br)cc3)nc3ccccc3c2=O)cc1	none
CCOc1ccc(S(=O)(=O)NCc2cccn2Cc2cccc(C)c2)cc1	none
CC1CCCN(S(=O)(=O)c2ccc3[nH]c4c(c3c2)CCCC4)C1 (centres undefined)	JMJD2A Tudor inconclusive, HP1b chromo inh inconclusive, BAZ2B inh 25.1µM (no result: G9a inh)
O=Cc1cn[nH]c1-c1cccc([N+](=O)[O-])c1	none
CC(C)(C)C(=O)OCc1cn(-c2ccc(Cl)cc2)nn1	G9a inh inconclusive
COc1cccc(OC)c1C(=O)Nc1sc2c(c1C(N)=O)CCN(Cc1ccccc1)C2	G9a inh 79.4µM
OCc1ccc(N=Nc2ccccc2)cc1	none (no result: BAZ2B inh, G9a inh)
O=C(NCCCn1ccnc1)C(=O)NCC(c1ccco1)N1CCN(c2ccccc2)CC1 (centres undefined)	BAZ2B inh 56µM
O=C(Nc1ccc(Cl)cc1)C1Cc2c(-c3cccc(F)c3)ccnc2O1 (centres undefined)	none (no result: JMJD2A Tudor, HP1b chromo inh, BAZ2B inh, G9a inh)
CCCN(CCC)C(=O)Cn1c(=O)n(-c2ccc(OC)cc2OC)c(=O)c2c3c(sc21)CCC3	none
COc1ncc2nc(C)c(=O)n(C)c2n1	none (no result: JMJD2A Tudor, HP1b chromo inh, GLS inh, BAZ2B inh)
O=C(C(=O)N1CCCc2ccccc21)c1c[nH]c2ccccc12	none
COc1ccccc1-c1nc2ccccc2c(=O)n1O	BAZ2B inh inconclusive, G9a inh 35.5µM
CCC(=O)c1ccc(OCC(=O)OCC(=O)N2CCN(c3ccc(OC)cc3)CC2)cc1	none
